The text below walks through data of PubChem BioAssay.

Assay [1] in a line: anti-His antibody binders, primary screen, artefact control for SMM control protein annotation, biochemical, small-molecule microarray, 635 nm fluorescence (AID 1128).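 Note: score merges feature fluorescence with signal-to-noise for each printed compound spot.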 The note with it: anti-His Alexa647 antibody binding, higher = more signal.
Assay [2] relates to Human papillomavirus type 1a E7 protein (residues 1-88). The experiment in a line: HPV1a E7 small-molecule binders, primary screen, biochemical, small-molecule microarray, residues 1-88, 635 nm (AID 1129). The note with it: small-molecule microarray binding, fluorescence 635 nm; higher = more signal.
For assay [3], the target named is Focal adhesion kinase 1 (Homo sapiens) (UniProt Q05397). The assay is described as follows: small-molecule microarray binders of FAK, primary screen, biochemical, 635/667 nm fluorescence, BSA, DTT (AID 1130).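 Note: composite of spot emission at 667 nm and signal to noise over triplicate slides.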 The note with it: PTK2 binding, 635 nm fluorescence, higher = more signal.
Assay [4] concerns Fibrinogen (Alexa647-labelled). The assay is described as follows: fibrinogen binders on compound microarrays, profiling panel, artefact control for SMM control-protein annotation, biochemical, small-molecule microarray, 635/667 nm fluorescence (AID 1131).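 Note: z-score merges 667 nm fluorescence with per-spot signal-to-noise over triplicate slides.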 The note with it: fibrinogen-A647 binding fluorescence, higher = more signal.
Assay [5] has as its target Follistatin (Homo sapiens) (UniProt P19883). The assay is described as follows: follistatin binders on small-molecule microarrays, primary screen, biochemical, small-molecule microarray, 635/667 nm fluorescence (AID 1132). The note with it: FST binding, 635 nm fluorescence, higher = more signal.
Assay [6] addresses Fibroblast growth factor 2 (Homo sapiens) (UniProt P09038). The assay is described as follows: FGF2 binders on small-molecule microarrays, primary screen, biochemical, small-molecule microarray, 635/667 nm fluorescence (AID 1133). The note with it: small-molecule microarray binding, FGF2, fluorescence 635/667; higher = more signal.
The nature of assay [7]: mitochondrial membrane potential change in A549 cells, profiling panel, cell-based, JC-1 fluorescence, basal, 24 h, 100 nL (AID 1138).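 Note: A549 lung adenocarcinoma cells under basal conditions with no added stimulus; test concentration not given here.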 The note with it: higher = more signal.
In assay [8] the test system is Lefty1. The assay is described as follows: Lefty1 binders on small-molecule microarrays, primary screen, biochemical, small-molecule microarray, 635/667 nm fluorescence (AID 1139). The note with it: small-molecule microarray binding, fluorescence 635/667; higher = more signal.
Assay [9] deals with wheat germ agglutinin (Triticum aestivum), Alexa647-labelled. The assay is described as follows: wheat germ agglutinin binders on compound microarrays, profiling panel, artefact control for SMM control-protein annotation, biochemical, small-molecule microarray, 635/667 nm fluorescence (AID 1140).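 Note: score merges 667 nm feature emission with signal to noise over triplicate slides.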 The note with it: WGA-A647 binding, 635 nm fluorescence, higher = more signal.
Assay [10] concerns the target Luciferin 4-monooxygenase (Photinus pyralis) (UniProt P08659). The assay is described as follows: firefly luciferase enzyme inhibitors, primary screen, biochemical, luminescence, purified enzyme, 2006 set (AID 1141).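 Note: cell-free assay with purified firefly luciferase at 100 ng per well in PBS; test concentration not given here.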 The note with it: SteadyGlo luminescence, 30 min, higher = more signal, called active from +8 up or from −8 down.
Assay [11] has as its system Wnt5a (protein binding on small-molecule microarray). The assay is described as follows: Wnt5a binders on small-molecule microarray, primary screen, biophysical, 635/667 nm fluorescence (AID 1142).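 Note: fluorescence read at 667 nm with signal to noise per printed feature.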 The note with it: 635 nm fluorescence, higher = more signal.
Assay [12] in a line: cell viability in Huh7 cells, primary screen, cytotoxicity control for HCV replication inhibitor project, CellTiter-Glo luminescence, basal, 48 h (AID 1143).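 Note: Huh7 hepatoma cells carrying a hepatitis C replication reporter with no stimulus; test concentration not given here.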 The note with it: Huh7 HCV replicon, higher = more signal, called active from +8 up or from −8 down. (In general: In ATP-based viability assays light output follows the ATP content of the culture.)
Assay [13] can be described thus: P. aeruginosa biofilm formation inhibitors, primary screen, PAO1 strain, BacTiter-Glo luminescence, LB-PBS (AID 1144). The note with it: 12 h, higher = more signal.
Assay [14] can be described thus: CREB reporter modulators without forskolin, primary screen, cell-based, PC12, CRE-LacZ reporter, unstimulated (AID 1145). The note with it: no forskolin, luminescence, 4.5 h, higher = more signal, called active from +8 up or from −8 down.
Assay [15] in a line: CREB reporter modulators under forskolin, primary screen, cell-based, PC12, CRE-LacZ reporter, forskolin-stimulated (AID 1146).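 Note: PC12 cells with 6xCRE LacZ reporter stimulated by forskolin 10 µM; beta-galactosidase reporter signal reflecting CREB driven transcription.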 The note with it: luminescence, 4.5 h, higher = more signal, called active from +8 up or from −8 down.
For assay [16], the target named is Streptavidin (Streptomyces avidinii) (UniProt P22629). The experiment in a line: streptavidin binders on small-molecule microarray, primary screen, artefact control for SMM compound annotation, biophysical, 635/667 nm fluorescence (AID 1147).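 Note: signal reflects streptavidin binding to arrayed compounds as a control protein.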 The note with it: streptavidin binding, higher = more signal.
The nature of assay [17]: small-molecule binders of probe aInhba, primary screen, biochemical, small-molecule microarray, 635/667 nm fluorescence (AID 1148).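 Note: score merges 667nm spot fluorescence with signal-to-noise for antibody binding to printed compounds.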 The note with it: higher = more signal.
Assay [18] addresses Torsin-1A (Homo sapiens) (UniProt O14656). The assay is described as follows: torsin A binders from cell lysate, primary screen, small-molecule microarray, wild-type, 635/667 nm (AID 1149). The note with it: COS7 hTOR1A-WT lysate, 635 nm fluorescence, higher = more signal.
Assay [19] shares this target. The assay is described as follows: small-molecule binders of mutant TOR1A in lysate, primary screen, cell lysate, small-molecule microarray, COS7 lysate, 635/667 nm fluorescence (AID 1150).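 Note: score pools 667 nm emission and signal to noise measuring lysate protein binding.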 The note with it: COS7 hTOR1A mutant lysate, 635 nm fluorescence, higher = more signal.
Assay [20] relates to Sonic hedgehog protein (Shh). The experiment in a line: small-molecule binders of Shh protein, primary screen, biochemical, small-molecule microarray, 635/667 nm fluorescence (AID 1151).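 Note: Shh protein binding to compounds spotted on small-molecule microarray slides; score combines spot fluorescence intensity with signal-to-noise across triplicate slides.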 The note with it: small-molecule microarray binding, 635 nm fluorescence; higher = more signal.

Active and inactive are the calls of the source. Unless noted, the rule behind the calls is not given here.

Follistatin (Homo sapiens), sequence (P19883 whole entry, looked up): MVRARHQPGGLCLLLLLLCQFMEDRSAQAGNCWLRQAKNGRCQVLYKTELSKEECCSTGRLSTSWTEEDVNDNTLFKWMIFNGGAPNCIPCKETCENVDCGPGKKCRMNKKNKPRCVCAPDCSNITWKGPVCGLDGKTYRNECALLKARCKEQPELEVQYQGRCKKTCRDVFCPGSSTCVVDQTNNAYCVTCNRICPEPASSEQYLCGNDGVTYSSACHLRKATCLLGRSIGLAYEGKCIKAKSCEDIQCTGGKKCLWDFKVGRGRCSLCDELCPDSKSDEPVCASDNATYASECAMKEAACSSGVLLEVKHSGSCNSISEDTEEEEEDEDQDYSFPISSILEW
Focal adhesion kinase 1 (Homo sapiens), sequence (Q05397 whole entry, looked up): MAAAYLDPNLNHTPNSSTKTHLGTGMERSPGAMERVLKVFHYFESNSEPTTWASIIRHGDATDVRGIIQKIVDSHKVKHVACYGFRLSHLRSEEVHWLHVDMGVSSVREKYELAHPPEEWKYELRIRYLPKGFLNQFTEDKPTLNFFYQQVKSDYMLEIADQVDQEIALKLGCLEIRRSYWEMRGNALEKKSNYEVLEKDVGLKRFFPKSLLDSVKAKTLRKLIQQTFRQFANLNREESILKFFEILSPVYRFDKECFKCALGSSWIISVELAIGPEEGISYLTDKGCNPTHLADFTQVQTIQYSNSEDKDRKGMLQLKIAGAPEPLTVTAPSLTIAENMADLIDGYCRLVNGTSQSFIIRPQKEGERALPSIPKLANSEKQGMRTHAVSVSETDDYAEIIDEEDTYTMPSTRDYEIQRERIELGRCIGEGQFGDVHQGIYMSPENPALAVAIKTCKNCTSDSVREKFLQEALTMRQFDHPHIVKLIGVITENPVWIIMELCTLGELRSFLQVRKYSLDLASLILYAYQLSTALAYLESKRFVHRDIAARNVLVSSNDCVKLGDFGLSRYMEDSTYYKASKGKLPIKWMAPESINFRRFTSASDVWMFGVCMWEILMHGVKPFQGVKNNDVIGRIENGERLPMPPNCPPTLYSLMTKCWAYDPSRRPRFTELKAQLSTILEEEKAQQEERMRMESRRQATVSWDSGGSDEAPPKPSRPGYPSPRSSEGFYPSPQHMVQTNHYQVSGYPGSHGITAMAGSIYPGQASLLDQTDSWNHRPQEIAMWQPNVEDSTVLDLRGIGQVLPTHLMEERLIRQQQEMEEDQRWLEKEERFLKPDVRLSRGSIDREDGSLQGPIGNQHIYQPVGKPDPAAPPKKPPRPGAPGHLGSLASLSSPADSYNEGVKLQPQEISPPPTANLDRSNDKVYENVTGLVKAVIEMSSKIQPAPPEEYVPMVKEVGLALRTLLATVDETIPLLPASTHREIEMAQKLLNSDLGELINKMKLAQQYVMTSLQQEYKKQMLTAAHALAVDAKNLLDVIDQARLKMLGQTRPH
Torsin-1A (Homo sapiens), sequence (O14656 whole entry, looked up): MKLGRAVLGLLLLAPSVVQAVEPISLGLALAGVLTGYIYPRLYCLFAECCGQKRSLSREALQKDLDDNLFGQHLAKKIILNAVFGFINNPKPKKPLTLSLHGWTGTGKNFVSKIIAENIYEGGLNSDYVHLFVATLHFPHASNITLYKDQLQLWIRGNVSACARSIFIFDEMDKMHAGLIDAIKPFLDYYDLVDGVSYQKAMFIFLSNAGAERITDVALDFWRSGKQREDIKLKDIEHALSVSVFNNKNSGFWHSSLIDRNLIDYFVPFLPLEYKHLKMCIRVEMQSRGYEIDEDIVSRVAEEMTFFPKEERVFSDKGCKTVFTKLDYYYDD
Fibroblast growth factor 2 (Homo sapiens), sequence (P09038 whole entry, looked up): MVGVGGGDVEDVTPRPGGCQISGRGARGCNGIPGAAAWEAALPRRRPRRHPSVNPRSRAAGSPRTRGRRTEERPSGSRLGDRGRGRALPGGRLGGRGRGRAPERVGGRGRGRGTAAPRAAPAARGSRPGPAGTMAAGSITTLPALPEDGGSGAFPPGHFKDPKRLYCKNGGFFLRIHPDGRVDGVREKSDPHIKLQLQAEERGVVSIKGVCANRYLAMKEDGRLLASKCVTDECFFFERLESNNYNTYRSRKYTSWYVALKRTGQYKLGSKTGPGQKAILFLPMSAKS
Luciferin 4-monooxygenase (Photinus pyralis), sequence (P08659 whole entry, looked up): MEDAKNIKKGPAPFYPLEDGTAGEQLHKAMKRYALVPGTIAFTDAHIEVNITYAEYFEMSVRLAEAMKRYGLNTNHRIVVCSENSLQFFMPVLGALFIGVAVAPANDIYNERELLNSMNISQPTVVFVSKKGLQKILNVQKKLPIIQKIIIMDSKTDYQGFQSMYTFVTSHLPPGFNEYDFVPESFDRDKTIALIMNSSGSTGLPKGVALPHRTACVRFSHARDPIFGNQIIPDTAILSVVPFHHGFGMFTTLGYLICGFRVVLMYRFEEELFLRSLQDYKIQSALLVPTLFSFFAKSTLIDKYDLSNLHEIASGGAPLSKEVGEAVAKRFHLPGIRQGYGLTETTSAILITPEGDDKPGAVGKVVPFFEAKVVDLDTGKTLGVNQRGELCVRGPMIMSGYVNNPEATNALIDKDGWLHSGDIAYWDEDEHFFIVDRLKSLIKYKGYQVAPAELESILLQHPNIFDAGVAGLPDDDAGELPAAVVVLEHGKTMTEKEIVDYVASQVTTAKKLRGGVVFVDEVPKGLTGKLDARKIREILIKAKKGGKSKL
Streptavidin (Streptomyces avidinii), sequence (P22629 whole entry, looked up): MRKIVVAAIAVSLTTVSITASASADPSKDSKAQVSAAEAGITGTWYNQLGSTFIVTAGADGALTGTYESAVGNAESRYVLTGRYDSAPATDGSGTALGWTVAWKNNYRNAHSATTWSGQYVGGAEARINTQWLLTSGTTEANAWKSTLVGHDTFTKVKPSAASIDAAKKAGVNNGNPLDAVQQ

Turning to `CN(C)CCCCCCNC(=O)[C@@H]1C[C@@H]2C(=O)N[C@@H](CCCCN)C(=O)N2[C@@H]1c1cccc(OCCO)c1`, the composite z-score in assay [1] was 3.24; in assay [2], 1.31; in assay [3] it was 2.31; in assay [4], 1.01; in assay [5], 1.45; in assay [6] it was 1.59. Besides, the composite z-score in assay [8] was found to be 1.66; in assay [9], 1.62; in [11] it was 1.97; in assay [16], 3.03; in assay [17], 1.57; in [18] it was 3.29. The composite z-score was 3.11 in [19] and 1.92 in [20]. For the same compound, the z-score in assay [7] is 1.08; in [10] it was -1.61 (inactive); in [12], -0.598 (inactive); in assay [13], -1.19 (inactive); in assay [14], -0.268 (inactive); in assay [15], -0.199 (inactive).

For `COc1ccc([Si](C)(C)[C@H]2[C@H](CC(=O)N3Cc4ccccc4C[C@H]3CO)O[C@@]3(C(=O)N(Cc4ccc(N5CCC5=O)cc4)c4ccccc43)[C@@H]2C)cc1`, the composite z-score was 1.72 in assay [1]; 1.13 in assay [2]; 1.12 in assay [3]; 0.42 in assay [4]; 1.33 in assay [5]; 1.32 in assay [6]. Further, the composite z-score amounted to 1.56 in [8]; 0.104 in [9]; 0.66 in assay [11]; 0.679 in assay [16]; 0.256 in assay [17]; 1.27 in [18]. In addition, the composite z-score in assay [19] worked out at 0.574; in assay [20], 1.85. The z-score in [7] was 1.11; in [10], 0.511 (inactive); in [12] it was -6.48 (inactive); in assay [13], 0.522 (inactive); in assay [14] it was 0.656 (inactive); in assay [15], -0.317 (inactive).

`COCCOC(=O)N1C(=O)[C@@]2(c3cc(C#Cc4ccc(OC)cc4)ccc31)[C@H](C(=O)N1CCCCCCC1)[C@H]1C(=O)O[C@H](c3ccccc3)[C@H](c3ccccc3)N1[C@@H]2c1ccc(OCCO)cc1`: the composite z-score in assay [1] was determined as 0.885; in [2], 0.94; in assay [3], 0.409; in assay [4], 0.905; in assay [5], 1.58; in [6], 2.1. Also, the composite z-score was found to be 1.36 in assay [8]; 1.32 in assay [9]; 0.812 in [11]; 1.67 in assay [16]; 1.82 in assay [17]; 1.12 in assay [18]. Further, the composite z-score was 1.06 in assay [19] and 2.15 in [20]. The z-score in [7] is -0.951; in assay [10] it was -2.56 (inactive); in assay [12], -4.68 (inactive); in [13], -1.97 (inactive); in [14] it was 0.0857 (inactive); in [15] it was -0.66 (inactive).

`O=C(NCc1ccccc1)[C@@H]1c2ccccc2C(=O)N(CC23CC4CC(CC(C4)C2)C3)[C@H]1c1ccc(CO)cc1`: the composite z-score in assay [1] turned out to be 0.153; in [2], 1.19; in [3], 0.0304; in assay [4], 0.937; in assay [5], 1.17; in assay [6] it was 1.43. Also, the composite z-score in assay [8] is 0.884; in assay [9], 0.31; in assay [11], 0.237; in assay [16], 0.467; in assay [17] it was -0.377; in [18], 0.239. For the same compound, the values for the composite z-score in assay [19] and in assay [20] were 0.654 and 1.83, respectively. For the same compound, the z-score was 0.705 in assay [7]; -0.715 (inactive) in [10]; -2 (inactive) in assay [12]; 0.196 (inactive) in assay [13]; -0.439 (inactive) in assay [14]; 0.707 (inactive) in assay [15].

As for `NCCCCCNC(=O)[C@@H]1C[C@@H]2C(=O)N[C@@H](Cc3ccccc3)C(=O)N2[C@@H]1c1cccc(OCCO)c1`, the composite z-score was 1.63 in assay [1]; -0.074 in assay [2]; 0.123 in [3]; 0.968 in [4]; 0.574 in assay [5]; 0.635 in assay [6]. The composite z-score in assay [8] is 0.325; in assay [9] it was 1.12; in assay [11], 0.0984; in assay [16], 0.44; in assay [17], -0.182; in [18] it was 0.89. Moreover, the composite z-score is 0.373 in [19] and 0.867 in assay [20]. The z-score in assay [7] was -0.505; in assay [10], -0.435 (inactive); in assay [12], 0.213 (inactive); in assay [13], 0.205 (inactive); in [14] it was 0.415 (inactive); in assay [15] it was 0.201 (inactive).
